{
  "source": "PubChem BioAssay AID1745847",
  "about": "(National Center for Advancing Translational Sciences (NCATS), 2022)",
  "note": "About 670 (32%) of roughly 2,100 compounds were called active. Not shown: some 50% with an inconclusive outcome. This is one part of the list. Values without a mark were called inactive. The call rests on the fitted dose curve; in most records, active means well fitted inhibition curve with a large enough effect; inconclusive means small, poorly fitted or top-dose-only effect; inactive means no such curve, though single readings can be large or run the other way. On the % scale 0 is the no-effect control and ±100 the full control effect; potency means the concentration at half of the fitted maximal effect.",
  "data": [
    {"experiment": "CMV-Luciferase Counterscreen for Inhibitors of ATXN expression; further: nearly all actives have a fitted effect of over 55% in size", "details": "HEK-293 CMV-luciferase reporter, luminescence, 24 h; series mostly up to 57.5 µM; activity change, negative = inhibition: at the top concentration", "text": "PI: Daniel Scoles Ph.D. University of Utah School of Medicine, Salt Lake City, Utah MLPCN Grant: NS073009 Spinocerebellar ataxia type 2 (SCA2) is a multisystem neurodegenerative disease caused by a dominantly acting mutation leading to expansion of a polyQ domain in the ataxin-2 protein (ATXN2). SCA2 patients develop progressive ataxia and later lose function in other neuronal systems. Prominent parkinsonian signs develop in some patients. Like many neurodegenerative disorders, no symptomatic or disease-modifying treatments are known. The primary objective of the proposed research is to identify compounds inhibiting ATXN2 expression and to test them for efficacy in SCA2 mouse models. We have developed a cell-based assay paired with an in vivo mouse model using identical luciferase expression constructs. This approach takes advantage of an ATXN2-luciferase transgene, with the luciferase gene flanked by the upstream and downstream portions of the ATXN2 gene. Here we describe a 5-7 dose quantitative high thoroughput screen (qHTS) for compounds lowering ATXN2 expression. We screened the NIH Molecular Libraries Small Molecule Repository (MLSMR) and NCGC's mechanistically annotated (MIPE) and drug repurposing (NPC) collections of compounds for lowering expression of an ATXN2-luciferase reporter in HEK-293 cells. The assay is a multiplexed cell viability assay to ensure target reduction in the absence of cytotoxicity. Secondary qHTS assays included a CMV-luciferase reporter expressed in HEK-293 cells as well as a biochemical assay using recombinant luciferase to detect inhibitors of the reporter enzyme. Compounds that inhibit ATXN2 expression but is not cytotoxic were selected for confirmatory and secondary screens.\nPROTOCOL TABLE (as described by Inglese J, Shamu CE and Guy RK. 2007) SEQUENCE No. (e.g., 1, 2, 3, etc.); PARAMETER (e.g., Cells, Incubation, Reagent, etc.); VALUE; DESCRIPTION. 1; Cells; 4 uL; white, solid bottom, 1536-well Greiner assay plate. 2; Incubation; 2 hr; 37 degree C in 5% humidified CO2. 3; Compounds; 23 nL; Kalypsis pintool (Wako USA) equipped with a 1536-well pin head. 4; Incubation; 24 hr; 37 degree C in 5% humidfified CO2. 5; Reagent; 1 uL; Gly-Phe-7-Amino-4-trifluoromethylcoumarin. 6; Incubation; 30 min; 37 degree C in 5% humidfified CO2. 7; Detection; Fluorescence; Viewlux plate reader (PerkinElmer). 8; Reagent; 3 uL; SteadyGlo luciferase solution (Promega). 9; Incubation; 5 min; room temperature. 10; Detection; Luminescence; ViewLux plate reader (PerkinElmer). NOTES (numbers refer to Sequence numbers above) 1. HEK-293 cells expressing CMV-luciferase reporter (designated as SC cells) were suspended in phenol-red free DMEM and dispensed in assay plates using a Multidrop Combi dispenser (Thermo Fisher Scientific). 2. Assay plates were incubated. Evaporation was prevented by covering assay plates with metal lids containing holes to allow gas diffusion. 3. Compounds were added in a dose response manner with the final concentrations of 57, 11.4, 2.28, 0.46, 0.091, 0.018, 0.0037 uM. Vehicle-only plates, with DMSO being pin-transferred to columns 5-48, were inserted uniformly at the beginning and the end of each library to monitor and record any shifts in assay performance. 5. 125 uM Gly-Phe-7-Amino-4-trifluoromethylcoumarin (MP Biomedicals) working concentration was used at a final concentration of 25 uM. 7. To assess cell viability; the assay plates were read using the ViewLux high-throughput CCD imager (PerkinElmer), wherein single end-point fluorescence measurement was acquired (excitation 405/10; emission 540/25 nm). 8. Detection reagent SteadyGlo Luciferase (Promega) was added to the assay plate. 10. Luminescence is then measured on the ViewLux imager equipped with a clear emission filter using a 2 sec exposure. […]", "values": [
      {"smiles": "COc1cc(C(=O)NCc2ccncc2)cc(Br)c1OCc1ccccc1", "Potency": "3.98 µM (active)"},
      {"smiles": "NC(Cc1ccccc1)c1csc(Nc2nccc(C(F)(F)F)n2)n1", "note": "(stereo unspecified)", "activity change, negative = inhibition": "5.13%"},
      {"smiles": "Cc1cc(N2CCN(c3nc(-c4ccccc4)cs3)CC2)c2ccccc2n1", "Potency": "3.55 µM (active)"},
      {"smiles": "O=C(Nc1nc(NC(=O)c2ccco2)n(-c2ccccc2)n1)c1ccccc1", "Potency": "6.31 µM (active)"},
      {"smiles": "O=C(CP(=O)(c1ccccc1)c1ccccc1)N/N=C/c1cc(Br)cc(Br)c1O", "Potency": "1.78 µM (active)"},
      {"smiles": "CCCOCc1ccc(O)c2ncccc12", "Potency": "20 µM (active)"},
      {"smiles": "O=C(CN1C(=O)c2ccccc2S1(=O)=O)c1ccc(Cl)cc1Cl", "Potency": "1 µM (active)"},
      {"smiles": "Cc1sc2ncnc(NCC(O)c3ccc([N+](=O)[O-])cc3)c2c1C", "note": "(stereo unspecified)", "Potency": "5.62 µM (active)"},
      {"smiles": "CC(C)(CO)NCc1c(OCc2ccc(Cl)cc2)ccc2ccccc12", "activity change, negative = inhibition": "-25.8%"},
      {"smiles": "CC[n+]1c(/C=C/N(C)c2ccccc2)oc2ccc(F)cc21", "Potency": "15.8 µM (active)"},
      {"smiles": "Cc1cc(C(=O)CN2C(=O)c3ccccc3S2(=O)=O)c(C)n1CC1CCCO1", "note": "(stereo unspecified)", "Potency": "0.501 µM (active)"},
      {"smiles": "Cc1cc(C)cc(NC(=O)CCC(=O)Nc2cc(C)on2)c1", "activity change, negative = inhibition": "165% [at 11.4 µM]"},
      {"smiles": "O=C(N/N=C(\\c1ccccc1)c1ccccn1)c1ccccc1Cl", "Potency": "3.98 µM (active)"},
      {"smiles": "Cc1cc(C)nc(N/N=C2/CCCC/C2=C\\c2ccccc2)n1", "Potency": "3.16 µM (active)"},
      {"smiles": "C=CCn1cnc2c(c1=O)c1nc3ccccc3nc1n2/N=C/c1cc(OC)c(OC)c(OC)c1", "activity change, negative = inhibition": "-11.7%"},
      {"smiles": "CN(/N=C/c1cc(Br)cc(Br)c1O)c1cccc(C(F)(F)F)n1", "Potency": "11.2 µM (active)"},
      {"smiles": "O=C(CC1NCCc2ccccc21)Nc1ccc(Cl)cc1", "note": "(stereo unspecified)", "activity change, negative = inhibition": "5.88% [at 11.4 µM]"},
      {"smiles": "CN(C)CCNc1cccc2sc3ccc(O)cc3c(=O)c12", "Potency": "14.1 µM (active)"},
      {"smiles": "COc1ccc(N2CCN(c3ccnc4cc(Cl)ccc34)CC2)cc1", "Potency": "3.98 µM (active)"},
      {"smiles": "CC1CCN(Cc2c(C(=O)N/N=C/c3cc(Cl)ccc3O)nnn2-c2nonc2N)CC1", "Potency": "0.562 µM (active)"},
      {"smiles": "COc1ccc(/C=N/Nc2cc(N3CCCC3)nc(N3CCCC3)n2)cc1", "activity change, negative = inhibition": "-17.8% [at 11.4 µM]"},
      {"smiles": "COc1cc(C=CC(=O)c2ccccc2)cc(OC)c1OC", "activity change, negative = inhibition": "-4.63%"},
      {"smiles": "COc1ccc(-c2n(CC(=O)OC3CC(C)CCC3C(C)C)c3ccccc3[n+]2C)cc1", "note": "(stereo unspecified)", "Potency": "3.16 µM (active)"},
      {"smiles": "NC(=O)c1c(NC(=O)c2ccc(S(=O)(=O)N3CCOCC3)cc2)sc2c1CCCCC2", "activity change, negative = inhibition": "-13.6% [at 11.4 µM]"},
      {"smiles": "COC(=O)c1ccc(N2CCOCC2)c(NC(=O)Nc2cccc(OC)c2)c1", "activity change, negative = inhibition": "2.86% [at 11.4 µM]"},
      {"smiles": "Cc1ccc(/C=C2\\SC(=S)N(CCCC(=O)Nc3cccnc3)C2=O)cc1", "Potency": "3.98 µM (active)"},
      {"smiles": "Cc1ccc2nc(-c3ccccc3)nn2c1", "Potency": "2 µM (active)"},
      {"smiles": "C(=N\\Nc1ccc2nncn2n1)/c1ccccn1", "Potency": "17.8 µM (active)"},
      {"smiles": "COc1ccc(-c2cnc3c(NC=O)cc(-c4ccccc4OC)cn23)cc1OC", "activity change, negative = inhibition": "153%"},
      {"smiles": "COc1ccc(-c2nn(-c3ccccc3)cc2C(=O)NC(=S)NNC(=O)c2ccncc2)cc1", "Potency": "8.91 µM (active)"},
      {"smiles": "NC(=S)N1OC[C@@H]2COc3ccc4ccccc4c3[C@@H]21", "activity change, negative = inhibition": "43.5%"},
      {"smiles": "Cc1ccc(/C=C2\\SC(=S)N(CCCC(=O)Nc3ccc(O)cc3)C2=O)cc1", "Potency": "3.16 µM (active)"},
      {"smiles": "Cc1cc(C)n(-c2nc(NCCN(C)C)c3c4c(sc3n2)COC(C)(C)C4)n1", "activity change, negative = inhibition": "-12.1% [at 11.4 µM]"},
      {"smiles": "COc1cc(OC)cc(-c2cc3nc(C)c(CCC(=O)O)c(C)n3n2)c1", "Potency": "1 µM (active)"},
      {"smiles": "COc1cccc2c1C(=O)C=C(C)C2=O", "Potency": "22.4 µM (active)"},
      {"smiles": "COc1cc2nc(CN(C)Cc3ccc(SC)cc3)[nH]c(=O)c2cc1OC", "activity change, negative = inhibition": "4.26%"},
      {"smiles": "O=C(N/N=C\\c1cc(Cl)ccc1O)c1ccc(S(=O)(=O)N2CCCCC2)cc1", "Potency": "0.316 µM (active)"},
      {"smiles": "O=C(N/N=C/c1cc(Cl)ccc1O)c1ccccc1Br", "Potency": "8.91 µM (active)"},
      {"smiles": "OC(c1ccccc1)(c1nc(-c2ccc3ccccc3c2)cs1)C(F)(F)F", "note": "(stereo unspecified)", "activity change, negative = inhibition": "26.4% [at 11.4 µM]"},
      {"smiles": "COc1ccccc1C(=O)NNC(=S)NC(=O)c1ccco1", "Potency": "7.94 µM (active)"},
      {"smiles": "CC(=O)Oc1c(Br)cc(N(C(C)=O)S(=O)(=O)c2ccccc2)c2ccccc12", "Potency": "15.8 µM (active)"},
      {"smiles": "CCCCSc1nc(C)cc(SCC(=O)N/N=C/c2cccc(OC)c2O)n1", "Potency": "1 µM (active)"},
      {"smiles": "C/C(=N\\Nc1cc(N2CCOCC2)nc(C)n1)c1cccc([N+](=O)[O-])c1", "activity change, negative = inhibition": "-9.23% [at 11.4 µM]"},
      {"smiles": "C=CCNc1oc(-c2ccc(Cl)cc2)nc1C#N", "activity change, negative = inhibition": "-10.5%"},
      {"smiles": "O=C(NNC1=Nc2ccccc2SC1)c1ccc(Cl)cc1", "Potency": "1.78 µM (active)"},
      {"smiles": "Cc1ccc(NC(=O)c2cnc(N3CCN(c4ccccn4)CC3)c3ccccc23)c(Br)c1", "Potency": "14.1 µM (active)"}
    ]}
  ]
}
